Screens as filed in PubChem BioAssay.
This is a sample that favours compounds with a hit; in the whole collection about 10% have one here.
FLuc inh: Firefly luciferase inhibition profiling of diverse chemical library using quantitative high-throughput screening. Luciferin 4-monooxygenase (Photinus pyralis), P08659. 2.5% of 76,000 active. Potency, µM (series often up to 115 µM), usual class: inhibitors. purified P. pyralis luciferase, luminescence, biochemical; further: nearly all actives have a fitted effect of over 65% in size
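Biochemical qHTS: compound (6-point titration) added to 10uM D-luciferin plus 10uM ATP in Tris acetate pH 7.5 buffer with Mg, Tween-20 and BSA, then purified enzyme at 10nM; light output imaged.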
HEK293 tox: Cytotoxic Profiling in HEK 293 Cell Line of Diverse Libraries Using Quantitative High-Throughput Screening; HEK 293 viability, ATP luminescence (CellTiter-Glo), 48-72 h; 6.6% of 94,000 active; AID 1345083, 2018; Potency, µM (doses to about 115 µM), inactives show top-dose activity change, negative = cytotoxicity, actives largely listed as inhibitors; further: nearly all actives have a fitted effect of over 60% in size
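qHTS cytotoxicity; HEK 293, 250 cells/well; compound pinned; 48 or 72 hr, 37 degree Celsius, 5% CO2, 95% humidity; CellTiter-Glo, 10 min RT; luminescence (ATP).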
GPT2 inhibitor: Primary qHTS assay for inhibitors of Glutamate pyruvate transaminase 2 (GPT2). Alanine aminotransferase 2 (Homo sapiens), Q8TD30. 0.25% of 100,000 active. Potency, µM (series often up to 57.7 µM), for the others: top-dose activity change, negative = inhibition, actives largely listed as inhibitors. AID 1671188, 2021. Recombinant GPT2, coupled pyruvate oxidase/HRP Amplex Red fluorescence; further: nearly all actives have a fitted effect of over 60% in size
Target sequence (Q8TD30 whole entry, looked up): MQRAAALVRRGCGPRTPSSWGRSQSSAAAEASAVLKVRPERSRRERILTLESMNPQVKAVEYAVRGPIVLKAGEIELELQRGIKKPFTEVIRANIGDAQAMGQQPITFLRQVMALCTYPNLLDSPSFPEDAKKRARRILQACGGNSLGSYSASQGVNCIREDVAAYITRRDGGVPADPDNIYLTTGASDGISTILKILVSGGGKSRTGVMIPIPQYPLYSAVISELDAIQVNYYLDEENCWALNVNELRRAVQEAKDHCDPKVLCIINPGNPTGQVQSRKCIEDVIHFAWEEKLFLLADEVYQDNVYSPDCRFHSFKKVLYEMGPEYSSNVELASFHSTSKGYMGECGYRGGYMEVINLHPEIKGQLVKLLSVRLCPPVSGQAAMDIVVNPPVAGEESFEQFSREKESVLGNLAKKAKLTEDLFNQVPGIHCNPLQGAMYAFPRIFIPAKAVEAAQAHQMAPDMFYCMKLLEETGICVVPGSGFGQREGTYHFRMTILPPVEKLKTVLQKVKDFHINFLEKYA
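Fluorescence of coupled pyruvate oxidase/HRP/Amplex Red system (50uM Amplex, 30 min, dark) reports pyruvate formed by GPT2. Enzyme reaction: 10ng/uL GPT2, 2mM L-alanine, 250uM a-KG, 30 min room temperature, pH 7.5; 50uM AOA control.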
hNpr1 antagonist: Natriuretic polypeptide receptor (hNpr1) antagonism - Primary qHTS. Atrial natriuretic peptide receptor 1 (Homo sapiens), P16066. HEK293 hNpr1 GloSensor cGMP, ANP-stimulated luminescence. Potency, µM (titrated, usually from 46.3 µM), for inactives: at the top dose activity change, negative = inhibition, usual class: inhibitors. 1.6% of 76,000 active. AID 1347048, 2019; calls by dose curve; further: nearly all actives have a fitted effect of over 60% in size
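HEK293 cells stably expressing human Npr1 and cGMP GloSensor pGS-40F, loaded 2 h with 2% GloSensor reagent, given compound 30 min at room temperature. Luminescence read before and 20 min after 0.1 nM hNppA.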
3T3 cytotox: Cytotoxic Profiling in NIH 3T3 Cell Line of Diverse Libraries Using Quantitative High-Throughput Screening. NIH 3T3 viability, CellTiter-Glo ATP luminescence, 48-72 h. Potency, µM (series often up to 96.7 µM), for the others: at the highest dose activity change, negative = cytotoxicity, usual class: inhibitors. AID 1345082, 2018. 4.3% of 94,000 active; further: nearly all actives have a fitted effect of over 55% in size
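Cells were seeded at 400 per well, treated with pin-transferred compound, and kept 48 or 72 hr at 37 °C before CellTiter-Glo addition and luminescence imaging of cellular ATP.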
* hit, by the source's call; ! = not confirmed by another sample; [ ] = dose if it differs, or a comment. Unless noted, the call rests on the fitted dose curve; in most records, active means well fitted curve in the direction sought with a large enough effect; inconclusive means small, poorly fitted or top-dose-only effect, or another doubt; inactive means no such curve, though single readings can be large; an effect the other way counts as inactive or inconclusive. On the % scale 0 is the no-effect control and ±100 the full control effect; potency means the concentration at half of the fitted maximal effect.

`O=C(CCC(F)(F)F)N1CCCC(CCc2c(F)cccc2F)C1` (centres undefined) gave FLuc inh inactive, HEK293 tox -29%, GPT2 inhibitor -7%, hNpr1 antagonist 0% and 3T3 cytotox inconclusive.
`COc1ccc(C(=O)N2CCC(c3nc(CCOCC4CCOCC4)no3)C2)cn1` (centres undefined) gave HEK293 tox inactive, GPT2 inhibitor -9% and 3T3 cytotox inactive.
`CN1CC2(CCCN(CC3CC3)C2)c2cc(C(=O)Nc3ccn(C)n3)ccc21` (centres undefined) gave FLuc inh inactive, HEK293 tox inconclusive, GPT2 inhibitor inactive, hNpr1 antagonist 2%[70.6 µM] and 3T3 cytotox -13%[138 µM].
Screening CC(C)(C)C(=O)N1CCCC2(COc3ccccc3[S+](=O)([O-])N2)C1 (centres undefined) returned HEK293 tox 2%, GPT2 inhibitor -14% and 3T3 cytotox -18%.
O=C(c1ccc2[nH]ccc2c1)N1CCC2(CC1)Nc1ccccc1NC2=O was read as FLuc inh inactive, HEK293 tox 40µM*, GPT2 inhibitor -15%[11.5 µM], hNpr1 antagonist -10% and 3T3 cytotox -14%.
For Cc1csc(Nc2ccc3c(n2)CN(Cc2ccccc2C)C(=O)CO3)n1 the results were FLuc inh inactive, HEK293 tox 25µM*, GPT2 inhibitor 2%[88.5 µM], hNpr1 antagonist inconclusive and 3T3 cytotox 25µM*.
Screening Cc1noc(C)c1[S+](=O)([O-])NC1CCN(Cc2cccc(-c3cccs3)c2)CC1 returned HEK293 tox 22µM*!, GPT2 inhibitor 4% and 3T3 cytotox 40µM*!.
CC1=C[C@@H](CN2CCN(C)CC2)[C@H](C(C)C)C[C@H]1Cc1nnc(-c2ccc(N(C)C)cc2)o1 was read as FLuc inh inactive, HEK293 tox 22µM*, GPT2 inhibitor 1%, hNpr1 antagonist 2% and 3T3 cytotox 40µM*.
CCCNC(=O)CCC1CCN(c2cc(NCCC)ncn2)CC1 was read as FLuc inh inconclusive, HEK293 tox 1%, GPT2 inhibitor inactive, hNpr1 antagonist -3% and 3T3 cytotox -11%.
`Cc1cc(C)c(CNC(=O)c2cc(-c3ccnn3C)cc3c2OCCN3C(C)C)c(=O)[nH]1` gave FLuc inh inactive, HEK293 tox inconclusive, GPT2 inhibitor -29%[88.5 µM], hNpr1 antagonist 0%[70.6 µM] and 3T3 cytotox inconclusive.
`O=C(NCCCc1ccccc1)C1CCCN(Cc2cccc(-c3cccs3)c2)C1` (centres undefined) gave HEK293 tox inconclusive, GPT2 inhibitor inactive and 3T3 cytotox inconclusive.
O=C(NCCc1ccccc1F)c1nc2sccn2c1-c1ccc(C(F)(F)F)cc1 was read as HEK293 tox 25µM*, GPT2 inhibitor inconclusive and 3T3 cytotox 28µM*.
Screening CCn1nccc1C(=O)N1CCC(c2nc(CCOc3cccc(C)c3)no2)C1 (centres undefined) returned HEK293 tox inconclusive, GPT2 inhibitor -11% and 3T3 cytotox inconclusive.
`CC(C)CCN1CC(CN[S+](=O)([O-])c2ccccc2)C2(C1)CN(c1ccccc1)C2` (centres undefined) gave FLuc inh inactive, HEK293 tox inconclusive, GPT2 inhibitor inconclusive, hNpr1 antagonist -17%[70.6 µM] and 3T3 cytotox 45µM*.
`O=C(c1ccc2c(c1)OCO2)N1CCC2(CC1)C(=O)Nc1ccccc12` gave HEK293 tox -25%, GPT2 inhibitor 0% and 3T3 cytotox -3%.
For Cc1ccc(NC(=O)c2cc(-c3ccc[nH]3)n[nH]2)cc1 the results were FLuc inh 4µM*, HEK293 tox -8%, GPT2 inhibitor inactive, hNpr1 antagonist -1% and 3T3 cytotox -14%.
COc1ccc2[nH]c3c(c2c1)CCNC31CCN(C(=O)c2ccc(C)s2)CC1 was read as FLuc inh inactive, HEK293 tox 11µM*, GPT2 inhibitor inactive, hNpr1 antagonist 2% and 3T3 cytotox inconclusive.
For COc1ccc(-c2cc(N3CCCN(C(=O)C4(c5ccc(OC)cc5)CC4)CC3)n[nH]2)cc1 the results were FLuc inh inactive, HEK293 tox 45µM*, GPT2 inhibitor inconclusive, hNpr1 antagonist inconclusive and 3T3 cytotox inconclusive.
For COc1ccccc1-c1ccnc(N[C@H]2CO[C@H]3[C@@H]2OC[C@@H]3NS(=O)(=O)c2ccc(NC(C)=O)cc2)n1 the results were FLuc inh inactive, HEK293 tox inconclusive, GPT2 inhibitor -35%, hNpr1 antagonist inconclusive and 3T3 cytotox inconclusive.
COCCOCC1(CNCc2cn(C)c3ccccc23)C[C@@H](O)[C@@H](O)C1 (some centres undefined) was read as FLuc inh inactive, HEK293 tox -9%[172 µM], GPT2 inhibitor 1%[88.5 µM], hNpr1 antagonist -1%[70.6 µM] and 3T3 cytotox 3%[138 µM].
CCCN1CCC2(CCN(C(=O)c3ccc(OC)cc3)CC2)Oc2ccccc21 was read as FLuc inh inactive, HEK293 tox 45µM*, GPT2 inhibitor -4%, hNpr1 antagonist 0% and 3T3 cytotox inconclusive.
CC(C)CNC(=O)c1nc2cccnc2n(C2CC2)c1=O was read as HEK293 tox -2%[172 µM], GPT2 inhibitor 2%[88.5 µM] and 3T3 cytotox -11%[138 µM].
Screening Cc1ccc(-c2ccccc2CN2CCC(C(=O)N3CCOCC3)CC2)cc1Cl returned HEK293 tox 79µM*, GPT2 inhibitor inactive and 3T3 cytotox inconclusive.
For CC(c1cccs1)N(C)Cc1ccsc1 (centres undefined) the results were FLuc inh inactive, HEK293 tox inactive, GPT2 inhibitor inactive, hNpr1 antagonist 0%[70.6 µM] and 3T3 cytotox -7%[174 µM].
Screening CCc1ccc(CN2CCC(CO)(CN3CCCC3)CC2)cc1 returned FLuc inh inactive, HEK293 tox inconclusive, GPT2 inhibitor -10%, hNpr1 antagonist 2% and 3T3 cytotox inconclusive.
For O=C(NCc1ccc(Cl)cc1)c1nc2cccnc2n(C2CCCCC2)c1=O the results were HEK293 tox inconclusive, GPT2 inhibitor -3% and 3T3 cytotox inconclusive.
For N#Cc1ccc(-c2nc(C(=O)NC3CCCCC3)no2)cc1 the results were FLuc inh inactive, HEK293 tox -19%, GPT2 inhibitor inactive, hNpr1 antagonist 3% and 3T3 cytotox 2%.
NC1CC(c2cc(N3CCN(CCOc4ccccc4)CC3)ncn2)C1 (centres undefined) was read as FLuc inh inactive, HEK293 tox 22µM*, GPT2 inhibitor 0%, hNpr1 antagonist -24% and 3T3 cytotox inconclusive.
`CC1=C[C@@H](CN(C)CCC#N)[C@H](C(C)C)C[C@H]1Cc1nnc(-c2ccc(C)cc2)o1` gave FLuc inh inactive, HEK293 tox 50µM*, GPT2 inhibitor -6%[88.5 µM], hNpr1 antagonist inconclusive and 3T3 cytotox inconclusive.
`O=C(NCC1CC1)c1cccc(OC2CN(Cc3cc(F)c(F)c(F)c3)C2)c1` gave FLuc inh inactive, HEK293 tox inconclusive, GPT2 inhibitor -4%, hNpr1 antagonist 11% and 3T3 cytotox inconclusive.
`Cc1noc(C)c1-c1cc2cc(CN(C)C)oc2c(Nc2cccnc2)n1` gave FLuc inh inactive, HEK293 tox 71µM*, GPT2 inhibitor 0%[88.5 µM], hNpr1 antagonist -1%[70.6 µM] and 3T3 cytotox 25µM*.
